In PubChem BioAssay AID430 (Sanford-Burnham Center for Chemical Genomics, 2006):
In all, about 63,000 compounds went through this assay and about 1,100 (1.7%) were called active. Only a selection was taken, and actives are over-represented in it overall. Entries with a potency or affinity are not part of this list. A number with no mark means an inactive call. No stated cut-off is given here; in the data, active means cytotoxicity above about 50%; inactive means the rest.

assay: cytotoxicity in HPDE-C7 cells, cell-based, fluorescence, HTS (AID 430); conditions: HPDE-C7 pancreatic duct cells viability, at 10 µM, stronger effect = higher value;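 further: cells exposed to compound for 48 hours before viability readout; 0% = vehicle and 100% = reference cytotoxic drug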

SMILES | cytotoxicity
CCOC(=O)c1c(CNCCN(CC)CC)n(C)c2cc(Br)c(OC)cc12 | 57.3% (active)
COC(=O)C1=C(C)N(c2cccc(Cl)c2)C(=O)C1 | -4.9%
Cc1nnc2n1N=CC=C(C(C)(C)C)S2 | -5.2%
COc1ccc(C2CC(=O)C3=C(C2)NC(C)=C(C#N)C3c2ccc(N(C)C)cc2)cc1 (configuration not stated) | -4.4%
COc1ccc(N(CC(=O)Nc2cc(Cl)ccc2OC)S(=O)(=O)c2c(C)noc2C)cc1 | 73.4% (active)
C/C=C/COC(=O)c1[nH]c2c(c1C)C(=O)CC(c1ccco1)C2 (configuration not stated) | 63.7% (active)
CCOC(=O)c1c(C)oc2c1c1c(c3ccccc32)OCN(Cc2cccnc2)C1 | 2.1%
CCOC(=O)N1CCN(S(=O)(=O)c2ccc(C(=O)Nc3ccc(F)cc3F)cc2)CC1 | 58% (active)
CCOc1ccccc1NC(=O)Cn1nnc(C(=O)Nc2ccccc2Cl)c1N | 8.3%
CC(C)C(=O)NC(c1ccco1)c1ccc2cccnc2c1O (configuration not stated) | -17.7%
c1ccc(Cn2nnnc2CN2CCN(Cc3ccc4c(c3)OCO4)CC2)cc1 | -5.8%
c1ccc(Nc2nc(N3CCOCC3)nc(N3CCOCC3)n2)cc1 | 3.2%
Cc1cccc2cc(CN(CC3CCCO3)C(=O)NC3CCCCC3)c(=O)[nH]c12 (configuration not stated) | -7.6%
N#CC(c1nc2ccccc2nc1N1CCCC1)S(=O)(=O)c1ccccc1 (configuration not stated) | -10.1%
COCCn1nnnc1C(c1ccc(OC)cc1)N1CCC(C)CC1 (configuration not stated) | -5.9%
c1ccc2c(c1)oc1c(NCCN3CCOCC3)ncnc12 | 6.2%
COc1ccc(Cc2nc(-c3ccccc3)no2)cc1 | -1.1%
CCSc1nc(N)c2c3c(sc2n1)CN(C)CC3 | -22%
CCn1c(SCC(=O)Nc2oc(-c3ccccc3)c(-c3ccccc3)c2C#N)nnc1-c1ccco1 | 32.7%
CCCCCCOC(=O)C(C#N)c1nc2ccccc2nc1N1CCN(CC)CC1 (configuration not stated) | 12.4%
O=C1CSC(=S)N1c1cccnc1 | -9.7%
C=CCN(CC=C)S(=O)(=O)c1ccc2nc(NC(=O)C(C)C)sc2c1 | 76.7% (active)
COC(=O)C1=C(C)N(CC2CCCO2)C(=O)C1 (configuration not stated) | 6%
COC(=O)c1ccc(OC(=O)c2ccc(OC)c(OC)c2)c(OC)c1 | 4.3%
COc1ccc(Br)cc1S(=O)(=O)N(CC(=O)N1CCOCC1)c1ccccc1 | -5.3%
C=CCn1c(N)c(C(=O)OCCC)c2nc3ccccc3nc21 | 5.2%
CCSc1nnc(NC(=O)CN(C)S(=O)(=O)c2ccc(F)cc2)s1 | -4.8%
